# Source: PubChem BioAssay (National Center for Advancing Translational Sciences (NCATS))
# nsP2pro primary: inhibitors of chikungunya virus nsP2 protease; FRET peptide cleavage, nsP2pro, fluorescence 1 h; Potency, µM (series often up to 24.9 µM), usual class: inhibitors; 31,000 compounds, 1.1% hits; also: nearly all actives have a fitted effect of over 60% in size
#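 FRET cleavage of 2.5 uM peptide 2 by 150 nM CHIKV protease domain at pH 8.0 (Tris, Tween 20). Compounds at 7 concentrations (up to 25 uM) preincubated 15 min. Fluorescence read after 1 h at room temperature.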
# CHIKV nsP2 cell: cell-based CHIKV nsP2 protease inhibition, secondary. shares compounds with nsP2pro primary. cell-based CHIKV nsP2 protease reporter assay. Potency, µM (doses to about 51.1 µM), usual class: inhibitors. 450 compounds, 10% hits. AID 1964100; also: nearly all actives have a fitted effect of over 70% in size
# CHIKV NSP2 FL: selectivity test for CHIKV nsP2 protease inhibitors: full-length NSP2 | shares compounds with nsP2pro primary | Full-length CHIKV NSP2 protease enzymatic counterscreen | Potency, µM (doses to about 50.7 µM), usual class: inhibitors | 410 compounds, 39% hits | AID 1964101; also: nearly all actives have a fitted effect of over 65% in size
# Furin counterscr: human furin inhibition, counterscreen for nsP2pro inhibitors. Potency, µM (series often up to 50.6 µM), usual class: inhibitors. 410 compounds, 6% hits. AID 1964102. shares compounds with nsP2pro primary. Recombinant human furin enzymatic counterscreen, fluorogenic substrate
# nsP2 NS23 pep: nsP2pro inhibition on native NS2/3 peptide substrate; shares compounds with nsP2pro primary; Purified CHIKV nsP2 protease, endogenous NS2/3 peptide cleavage; Potency, µM (series often up to 51 µM), most hits filed as inhibitors; 410 compounds, 34% hits; AID 1964103; also: nearly all actives have a fitted effect of over 55% in size
# Papain cs: selectivity counter-screen for CHIKV nsP2 protease inhibitors: papain. shares compounds with nsP2pro primary. purified papain protease activity, enzymatic inhibition. Potency, µM (doses to about 51 µM), usual class: inhibitors. 410 compounds, 5% hits. AID 1964104
# Target sequence (P00784 whole entry, looked up): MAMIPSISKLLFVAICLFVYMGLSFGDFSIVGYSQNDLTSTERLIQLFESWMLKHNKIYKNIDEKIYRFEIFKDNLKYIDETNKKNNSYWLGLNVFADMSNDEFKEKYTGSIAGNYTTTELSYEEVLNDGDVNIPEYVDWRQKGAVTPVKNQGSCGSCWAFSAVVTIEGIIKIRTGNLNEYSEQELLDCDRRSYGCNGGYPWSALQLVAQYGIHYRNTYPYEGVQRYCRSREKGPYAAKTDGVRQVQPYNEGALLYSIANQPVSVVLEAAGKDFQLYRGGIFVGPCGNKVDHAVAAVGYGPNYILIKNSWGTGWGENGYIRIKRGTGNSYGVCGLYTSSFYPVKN
# nsP2pro confirm: confirmation of CHIKV nsP2 protease inhibitors; 410 compounds, 43% hits; shares compounds with nsP2pro primary; CHIKV nsP2 protease enzymatic activity, qHTS; AID 1964105; Potency, µM (highest dose often 25.5 µM), hits mostly inhibitors; also: nearly all actives have a fitted effect of over 75% in size
# HCV NS3 4A cs: HCV NS3/4A protease inhibition, counterscreen; shares compounds with nsP2pro primary; HCV NS3/4A protease biochemical counterscreen; Potency, µM (highest dose often 50.9 µM), actives largely listed as inhibitors; 410 compounds, 20% hits; AID 1964106; also: nearly all actives have a fitted effect of over 55% in size
# A number is an active result; - = inactive; ? = inconclusive. Only a selection was taken, and hits are over-represented in it overall. Calls follow the shape of the full dose curve.
SMILES,nsP2pro primary,others
CC(CCc1ccc(O)cc1)NCCc1ccc(O)c(O)c1 (configuration not stated),-,
CC1=CC2/C=C(\C)CCC(O)C(O)/C=C/C(=O)OC23C(=O)NC(CC(C)C)C3C1C (configuration not stated),-,
O=c1[nH]c(-c2ccc(C(F)(F)F)cc2)nc2c1CSCC2,?,CHIKV nsP2 cell=-;CHIKV NSP2 FL=-;Furin counterscr=-;nsP2 NS23 pep=-;Papain cs=-;nsP2pro confirm=-;HCV NS3 4A cs=-
O=C(O)C(c1ccc2c(c1)OCCO2)N1CCCN(c2ncccn2)CC1 (configuration not stated),-,
CN1CCN(c2ccc(Nc3nc(-c4ccncc4)nc4ccccc34)cc2F)CC1,-,
O=C(NCCc1ccc(O)c(O)c1)c1cc2sccc2n1Cc1ccccc1,-,
CC(=O)OC1CC2C(C)(C)C(=O)C=CC2(C)C2CC(=O)C3=C(CCC3C3=CC(O)OC3=O)C12C (configuration not stated),-,
COc1cccc(-c2csc(NC(=O)c3ccncc3NS(=O)(=O)c3ccc(C)cc3)n2)c1,-,
C=C1CC23CCC4[C@@](C)(CCC[C@@]4(C)C(=O)O)C2CCC1C3 (some centres not stated),-,
CCn1c(=O)c(-c2cc(NC(=O)Nc3ccccc3)c(F)cc2Br)cc2cnc(NC)cc21,-,
CC(=O)NCCC(=O)N1CCC2(CC1)CC(N[S+](C)(=O)[O-])c1ccccc12 (configuration not stated),-,
Cc1ccc([S+](=O)([O-])N2CCCC2C(=O)N2CCC3(CC2)CC(=O)Nc2ccccc2O3)cc1 (configuration not stated),-,
Oc1ccc(NCc2ccccc2OCc2ccccc2F)cc1,8.91µM,CHIKV nsP2 cell=?;CHIKV NSP2 FL=23.1µM;Furin counterscr=-;nsP2 NS23 pep=20.6µM;Papain cs=-;nsP2pro confirm=?;HCV NS3 4A cs=?
CCc1ccc(NCc2cccn2-c2nnc(N3CCCCCC3)s2)cc1,?,CHIKV nsP2 cell=?
Cc1c(C(=O)O)[nH]c2c1C(=O)CC(c1ccco1)C2 (configuration not stated),-,
C=C1C(=O)O[C@@H]2/C=C(/C)[C@@H](OC(C)=O)C/C=C(\C)C[C@@H](OC(=O)/C(=C/CO)CO)[C@@H]12,-,
O=C1CCCC2=C1C(c1ccccc1Cl)N=C(c1ccccn1)N2 (configuration not stated),-,
COCCN1C(=O)CO[C@H]2CN(c3ncccn3)C[C@H]21,7.94µM,CHIKV nsP2 cell=-;CHIKV NSP2 FL=33.5µM;Furin counterscr=?;nsP2 NS23 pep=?;Papain cs=-;nsP2pro confirm=16.3µM;HCV NS3 4A cs=?
COc1ccc(CCc2nc3cc(-c4c(C)noc4C)ccc3n2C[C@H](C)N2CCOCC2)cc1Cl,-,
Cc1ccnc(NC(=S)N2CCNCC2)c1,-,
COCCOC1CCN(C(=O)Nc2cccc(C)c2)CC1,-,
C=CC1(C)CC(O)C(C(=C)C(=O)OC)C(O)C1C(=C)CO (configuration not stated),-,
CCS(=O)(=O)c1ncc(Cl)c(C(=O)Nc2ccccc2)n1,-,
CC(Cc1ccc(O)c(O)c1)C(C)Cc1ccc(O)c(O)c1 (configuration not stated),9.9µM,CHIKV nsP2 cell=-;CHIKV NSP2 FL=29µM;Furin counterscr=-;nsP2 NS23 pep=21µM;Papain cs=-;nsP2pro confirm=8µM;HCV NS3 4A cs=-
O=C[C@H](O)[C@@H](O)[C@H](O)CO,-,
SMILES,nsP2pro primary,others
COCCN1CCCCCC(O)c2cc(C(=O)NCc3ccc(F)cc3)ccc21 (configuration not stated),-,
COc1ccc(NCc2cc3cc4c(cc3n(CC(=O)Nc3ccc(C)cc3C)c2=O)OCO4)cc1,?,CHIKV nsP2 cell=-
Cc1ccc(-c2cc(C(=O)Nc3ccccc3C)c3ccccc3n2)cc1C,-,
O=c1ncn(Cc2ccccc2)c2ccc(-c3cccnc3)nc12,-,
O=C1c2ccccc2C(=O)c2oc(-c3ccccc3)nc21,8.8µM,CHIKV nsP2 cell=-;CHIKV NSP2 FL=?;Furin counterscr=-;nsP2 NS23 pep=-;Papain cs=-;nsP2pro confirm=-;HCV NS3 4A cs=-
O=C(c1ccc(CCC2COc3ccccc3O2)cc1)N1CCCCC1 (configuration not stated),-,
CN1CC(C(=O)N2CCN(Cc3ccccc3)CC2)NC1=O (configuration not stated),-,
CCC1CCCCN1C(=O)c1nn(-c2ccc(OC)cc2)c(=O)c2c1c1ccccc1n2C (configuration not stated),-,
COc1cccc(N2CCN(C(=O)CCn3ccn4nc5c(c4c3=O)CCCC5)CC2)c1,-,
Cc1cnc(CCN)n1Cc1ccccc1,-,
O=C(COc1ccccc1CNc1ccc(F)cc1)Nc1ccc(F)cc1,-,
O=C(Nc1ccc(Br)cc1)c1ccc(Br)c(S(=O)(=O)N2CCCCC2)c1,-,
Cc1cc(C)nc(NC(=S)N2CCN(c3nncs3)CC2)c1,-,
Cc1ccc(-c2ccc(=O)n(CC(=O)NCCc3ncc[nH]3)n2)cc1,-,
CCS(=O)(=O)N1CCN(c2ccc(Nc3ncc(C(N)=O)c(NC4CC4)n3)cc2)CC1,-,
O=C(OCC(O)CO[C@@H]1O[C@H](C(=O)O)[C@@H](O)[C@H](O)[C@H]1O)c1ccccc1 (some centres not stated),-,
COc1ccc(-c2cc(C(=O)N3CCOC(c4ccc(F)cc4)C3)[nH]n2)cc1 (configuration not stated),-,
Oc1ccc(CNc2ccccc2Cl)c2cccnc12,-,
CCC(=O)O[C@@H]1[C@@H](C)O[C@@H](O[C@H]2[C@H](N(C)C)[C@@H](O)[C@H](O[C@H]3[C@@H](CC=O)C[C@@H](C)[C@@H](OC(C)=O)/C=C/C=C/C[C@@H](C)OC(=O)C[C@@H](OC(=O)CC)[C@@H]3OC)O[C@@H]2C)C[C@]1(C)OC(C)=O,-,
O=C1NC(=NC2CCCCC2)C2(CCN(CC3CCCCC3)C2)N1c1cccnc1 (configuration not stated),-,
C#CCN(Cc1nc(-c2ccccc2OCC)oc1C)C1CCCCC1,-,
COc1ccc(C2(O)CCC(N3CC[C@@H](NC(=O)CNC(=O)c4cccc(C(F)(F)F)c4)C3)CC2)cn1 (some centres not stated),-,
CC1(C)CC=C(c2cnc3ccccc3c2)c2cc(C(=O)Nc3ccc(C(=O)O)cc3)ccc21,-,
C/C=C/C=C/C(=O)OC1CC/C=C/C(O)C(O)C(CCC)OC1=O (configuration not stated),?,CHIKV nsP2 cell=-;CHIKV NSP2 FL=-;Furin counterscr=-;nsP2 NS23 pep=-;Papain cs=?;nsP2pro confirm=-;HCV NS3 4A cs=-
